Shown are actives, neighbours in structure and some others; about 4.3% of the full set was active somewhere.
uPA generation – qHTS for Inhibitors of Cell Surface uPA Generation | cell surface uPA generation assay, qHTS | Potency, µM (highest dose often 38.3 µM), for the others: at the top dose activity change, negative = inhibition, hits mostly inhibitors | actives 0.31% (n = 330,000) | AID 540303, 2011; active = well fitted inhibition curve with a large enough effect; inconclusive = small, poorly fitted or top-dose-only effect; inactive = no such curve, though single readings can be large or run the other way; tested in mouse RAW 264.7 cells; note: potency is the fitted concentration of half-maximal effect; % is set by controls: 0 for no effect and ±100 for the full control effect; nearly all actives have a fitted effect of over 55% in size
MCF10A rereplic – A quantitative high throughput screen for small molecules that induce DNA re-replication in MCF 10a normal breast cells. MCF 10A DNA re-replication, Hoechst nuclear intensity, 48 h. Potency, µM (series often up to 46.1 µM), inactives show top-dose activity, positive = re-replication, usual class: activators. actives 2.9% (n = 350,000); note: potency is the fitted concentration of half-maximal effect; % of control where 0% means no effect; nearly all actives have a fitted effect of over 50% in size
SW480 rereplic – A quantitative high throughput screen for small molecules that induce DNA re-replication in SW480 colon adenocarcinoma cells; SW480 DNA re-replication, Hoechst DNA content imaging, 48 h; Potency, µM (top dose mostly 46.1 µM), for inactives: at the highest dose re-replication activation, usual class: activators; actives 1.8% (n = 340,000); note: potency is the fitted concentration of half-maximal effect; % of control where 0% means no effect; nearly all actives have a fitted effect of over 55% in size
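Image-based DNA-content assay: after two days of treatment, nuclei were labelled with the DNA dye Hoechst and imaged, and hits were compounds raising the count of nuclei showing high fluorescence intensity.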
Giardia kill – Small Molecules that selectively kill Giardia lamblia: qHTS | Giardia lamblia trophozoite viability | activity change, % at 7.66 µM, hits read low | actives 0.15% (n = 340,000); in the data active = activity change below about -80%; inconclusive = between about -30% and that limit;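 note: parasites exposed to compound for two days anaerobically before the ATP read; % is set by controls: 0 for no effect and ±100 for the full control effect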
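Viability, read as ATP luminescence: trophozoites at 100 cells/well, compound added, 48 hrs anaerobic at 37 deg C, then 15-30 min room-temperature development before reading.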
The depositor's hits bear a star; u = inconclusive; x = not tested or not shown. Unless noted, calls come from the whole dose curve; as a rule, active = well fitted activation curve with a large enough effect; inconclusive = small, poorly fitted or top-dose-only effect; inactive = no such curve, though single readings can be large or run the other way.

SMILES	uPA generation	MCF10A rereplic	SW480 rereplic	Giardia kill
CC1(C)CC(=O)N(Cc2ccccc2)C(=O)C1	6%	0%	9.2µM*	-4
CC(C(c1ccc2c(c1)OCO2)c1c(N)n(C)c(=O)n(C)c1=O)[N+](=O)[O-] (centres undefined)	u	12µM*	u	2
CC(C)OCCCNC(=O)c1c(N)n(/N=C/c2cccs2)c2nc3ccccc3nc12	4%	8.2µM*	u	-15
Cc1ccc(/C=N/NC(=O)c2cc3c(ccc4ccccc43)o2)o1	-2%	u	u	-1
O=C(CSc1nnc(NC(=O)c2c(F)cccc2F)s1)NCC1CCCO1 (centres undefined)	-4%	0%	u	10
CC[N+]1(C)[C@@H]2CC[C@H]1CC(OC(=O)[C@H]1CCC(C(=O)OC3C[C@H]4CC[C@@H](C3)[N+]4(C)CC)(c3ccccc3)c3ccccc31)C2 (some centres undefined)	-12%	5%	-67%	9
C(=C\c1ccc2ccccc2n1)/c1ccccc1	5.6µM*	12%	u	-23
O=C(N/N=C/C(Cl)=C/c1ccccc1)c1ccc2c(c1)OCO2	6.3µM*	u	u	18
CN(C)S(=O)(=O)c1ccc(Cl)c(NC(=O)CSc2nc3c(cc2C#N)C(=O)CCC3)c1	12%	u	2.6µM*	11
COc1ccc(N2CCN(CCS(=O)(=O)c3cc(Cl)ccc3Cl)CC2)cc1	-42%	5.8µM*	7.3µM*	2
O=C1CCc2cccc(O)c2N1	3%	3%	-1%	19
COCCNC(=S)NCCc1ccc(Cl)cc1Cl	u	1%	16µM*	11
CCN(c1cccc(C)c1)S(=O)(=O)c1cnc[nH]1	18%	21µM*	1%	12
C/C(=N\NC(=O)c1c(C)nc2ccccn12)c1ccc(C(C)(C)C)cc1	-15%	18µM*	u	8
CCc1ccc(C2C(C#N)=C(N)C(C#N)(C#N)C3=CCC(C(C)(C)C)CC32)cc1 (centres undefined)	-8%	15µM*	8.2µM*	-1
CSc1nc2ncc(-c3ccsc3)c(N)n2n1	2%	-1%	-1%	22
COc1cc(C(=O)N2CCCCCCC2)cc(OC)c1OC	x	1%	-7%	x
O=C(Nc1cccc(C(F)(F)F)c1)c1cccnc1N1CCCC1	10%	-2%	-3%	-29
COC(=O)C(NS(N)(=O)=O)C(C)C (centres undefined)	x	x	x	0
CC1=NN(C(=O)c2ccc(Cl)cc2)C(O)(c2ccccc2)C1 (centres undefined)	0%	15µM*	u	11
COCCN(C(=O)COC(=O)c1ccc(-c2ccccc2)cc1)c1c(N)n(Cc2ccccc2)c(=O)[nH]c1=O	-3%	5%	4%	6
CCNc1cc2c(cc1O)CCC1C2CCC2(C)C(O)CCC12 (centres undefined)	-6%	u	u	-5
CC(C)C(c1nnnn1C(C)(C)C)N1CCOCC1 (centres undefined)	5%	0%	0%	-5
CCCCCCc1cc2cc(C(=O)Nc3cccc(OC)c3)c(=O)oc2cc1O	2%	u	u	8
COc1ccc(-c2csc(NC(C)c3nc4cc(Cl)c(N5CCCCC5)cc4n3CCCO)n2)cc1 (centres undefined)	-9%	u	0.15µM*	3
SMILES	uPA generation	MCF10A rereplic	SW480 rereplic	Giardia kill
O=C(NCc1ccco1)/C(=C/c1ccco1)NC(=O)c1ccco1	-3%	7%	8%	10
O=C(COC(=O)c1c2c(nc3ccccc13)/C(=C\c1cccs1)CCC2)Nc1ccccc1	0%	u	13µM*	-16
O=C(CNC(=O)c1ccccc1F)NCCN1C(=O)S/C(=C\c2ccccc2Cl)C1=O	-1%	4%	-5%	4
Cc1cc(Br)cc(Br)c1OCC(=O)NNC(=O)Nc1ccccc1	4%	7%	-134%	8
CCN(CC)C(=O)[C@H]1C[C@H](CC(=O)NC(C)(C)C)C(=O)N2CCc3c([nH]c4ccc(Cl)cc34)[C@]12C	-8%	-4%	5%	4
O=C1OCC2=C1C(c1ccc3c(c1)OCO3)Sc1ccccc1N2 (centres undefined)	1%	15%	1%	-9
COc1cccc(-c2nnc(NC(=O)c3ccco3)s2)c1	u	-4%	-6%	-14
CCOC(=O)C1=C(C)N(C[C@@H]2CC[C@@H](Cc3ccc(-c4ccccc4)cc3)O2)C(=O)NC1c1cccc([N+](=O)[O-])c1 (some centres undefined)	-11%	-38%	u	-15
CO/N=C/C(=N\Nc1ccc(OC)cc1)C(=O)c1ccc(F)cc1	-2%	u	26%	-3
Cc1noc(C)c1NC(=O)N(C)C[C@H]1Oc2ccc(NC(=O)C3CC3)cc2C(=O)N([C@H](C)CO)C[C@@H]1C	-2%	-28%	-9%	2
Cc1ccc(C(=O)CCS(=O)(=O)c2ccc(Cl)cc2)cc1	2%	3.3µM*	9.2µM*	-5
CCCC(=O)NC(c1ccc(OC)c(OC)c1)c1cc(Cl)c2cccnc2c1O (centres undefined)	-10%	8.2µM*	1.8µM*	0
CCCC(C(=O)NC1CCCC1)N(Cc1ccccc1)C(=O)c1snc(C(N)=O)c1N (centres undefined)	4%	8%	u	-19
CCCn1nc([N+](=O)[O-])c(C(C#N)c2nc3ccccc3o2)c(Cl)c1=O (centres undefined)	-4%	u	-2%	-12
CCCC(c1nnnn1Cc1ccco1)N1CCN(c2cc(Cl)ccc2C)CC1 (centres undefined)	-4%	25µM*	2%	1
O=[N+]([O-])c1ccc(NN=Cc2cccc3ccccc23)cc1	1%	u	1.2µM*	10
Cc1ccccc1NC(=O)Cc1nc(COC(=O)c2cc(Br)ccc2O)cs1	-13%	16µM*	-6%	-2
COc1ccc(C2c3ccc4ccccc4c3Oc3ncn(CCCN(C)C)c(=N)c32)cc1 (centres undefined)	5%	21µM*	12µM*	-11
Cc1cn([C@H]2C[C@H](N=[N+]=[N-])[C@H](CO)O2)c(=O)[nH]c1=O	x	3%	-15%	x
CCN(CC)S(=O)(=O)c1ccc(N2CCN(C)CC2)c(NC(=O)CN2C(=O)NC3(CCCCC3)C2=O)c1	-2%	10%	2%	13
CCOc1ccccc1C(=O)Nc1ccsc1C(=O)OC	-9%	7.3µM*	5.8µM*	14
CCOc1ccc(C(CCc2ccccc2)NC(=O)c2ccccc2F)cc1OCC (centres undefined)	x	-20%	-1%	2
CCSc1nnc(-c2sc3nnc(-c4ccccc4)c(-c4ccccc4)c3c2N)o1	-3%	3.3µM*	u	-15
Cc1cc(C(=O)COC(=O)c2ccco2)c(C)n1Cc1ccco1	5%	8%	u	5
CC(=O)N1CCc2c(sc(NC(=O)c3ccc4c(c3)OCCO4)c2C#N)C1	7.9µM*	15µM*	18µM*	-21
SMILES	uPA generation	MCF10A rereplic	SW480 rereplic	Giardia kill
COc1ccc(C2(C)C(C#N)C(=O)NC(=O)C2C#N)cc1 (centres undefined)	6%	9%	u	-1
Cc1cc(C)c(S(=O)(=O)Nc2cc(SCC(=O)O)c(O)c3ccccc23)cc1C	-3%	u	u	21
CC(C)=NOc1cc(NC(=O)CCl)cc([N+](=O)[O-])c1	-15%	6.5µM*	9.2µM*	8
OCCC1CN(Cc2nc(-c3ccccc3)cs2)CCN1CCc1ccccc1 (centres undefined)	8%	2.9µM*	-6%	8
COC(=O)c1[nH]c2c(c1C)C(=O)CC(c1cc(OC)ccc1OC)C2 (centres undefined)	5.6µM*	8.2µM*	u	-8
O=C(O)c1cccc([N+](=O)[O-])c1C(=O)Nc1nc2ccccc2s1	4%	-1%	6%	3

Source: PubChem BioAssay
